The results in this text go back to ChEMBL document CHEMBL4513216, “Probing the Open Global Health Chemical Diversity Library for Multistage-Active Starting Points for Next-Generation Antimalarials” (ACS Infect Dis, 2020).

In all, about 68,000 compounds went through this assay and about 2,700 (4%) showed an effect of 50% or more. What follows is part of a selection rich in strong results, with near analogues and random picks from the rest.

In this assay the test system is Plasmodium berghei. Kind of assay: Screen against P. berghei liver stage (PbLuc), transformed with Luciferase, at 2uM. In kind it is functional, HepG2. Particulars: tested at 2 uM.
As for `COc1ccc(N2CCC(N(C)C(=O)Nc3ccncc3)CC2)cc1`, the INHIBITION is -18.09%.

For `Cc1cnn(CC2CCCCN2CCCS(N)(=O)=O)c1` (configuration not stated), the INHIBITION was 8.1%.

`c1nc(N2CCCC2)ncc1CN1CCCC(CN2CCCCC2)C1` (configuration not stated): the INHIBITION amounted to 52.45%.

On to `O=C(C1=CCCC1)N1C[C@@H]2COC[C@]2(COCC2CC2)C1`, for which the INHIBITION is given as 24.23%.

On to `CCN(c1ccc(C(=O)N2CCCC(C)C2)cc1)S(=O)(=O)CC` (configuration not stated), for which the INHIBITION was -2.82%.

Regarding `CN(Cc1cccc(F)c1)C(=O)CN1CCOC(Cn2cccn2)C1` (configuration not stated), the INHIBITION is listed as 20.28%.

`c1ccc2sc(CN3CCOC(Cn4cccn4)C3)nc2c1` (configuration not stated): the INHIBITION is listed as -88.54%.

Consider `CCC(C)NC(=O)Nc1ccc(CN2CCOC2=O)cc1` (configuration not stated), for which the INHIBITION is -5.28%.

Take `Cc1nnc(N2CC[C@H]3C[C@H](C(=O)N(C)C)O[C@@H]3C2)s1`: the INHIBITION stood at 4.42%.

Regarding `Cc1cc(C(=O)N2CCN(c3nc4c(C)cccc4s3)CC2)no1`, the INHIBITION was 7.72%.

For the molecule `Cc1noc(CN(CCO)Cc2cc(Br)ccc2F)n1`, the INHIBITION is recorded as -18.92%.

On to `Cc1cc(C2CCC2)nc(N2CCC3(CCCNC3=O)C2)n1` (configuration not stated), for which the INHIBITION was 4.74%.

Regarding `CC(C)Nc1ncnc2c1CCN(C(=O)[C@H]1CCCO1)CC2`, the INHIBITION was 35.89%.

`CC(CC(=O)NCCCn1cccn1)c1cccnc1` (configuration not stated): the INHIBITION worked out at 74.51%.

As for `COc1ncccc1C(=O)NCCn1cnc(C)cc1=O`, the INHIBITION worked out at -7.16%.

On to `CC(C)NC(=O)C1CN(C(=O)Nc2cccc(F)c2)CC12CCOCC2` (configuration not stated), for which the INHIBITION is listed as 9.53%.

On to `CCC[C@H]1CN(CCS(C)(=O)=O)C[C@@H]1NC(=O)Cn1cc(C)cn1`, for which the INHIBITION was determined as 55.44%.

With `O=C(COc1cccc(Cl)c1)N1CCOCC1c1ncon1` (configuration not stated), the INHIBITION was found to be -6.71%.

As for `CCOC(=O)c1n[nH]cc1CN1CCCC(N(C)Cc2ccccc2)C1` (configuration not stated), the INHIBITION came to 52.3%.

For the molecule `CNC(=O)COC(=O)c1cccc(-n2ccc(C(F)(F)F)n2)c1`, the INHIBITION is recorded as 10.31%.

Turning to `O=C(CCNC(=O)C1CCCC1)NCc1ccccc1Cn1cncn1`, the INHIBITION stood at -14.17%.

Regarding `CNCC1CCC(c2cc(CN(C)C(=O)c3cnccn3)n(C)n2)CC1` (configuration not stated), the INHIBITION is recorded as 24.98%.

As for `COc1cc(NC(=O)c2nc3ccccc3n(C)c2=O)cc(OC)c1`, the INHIBITION was -1.01%.

`CC(C)c1n[nH]c(C(=O)Nc2ccccn2)c1Br`: the INHIBITION worked out at 78.42%.

For `CC(c1ccc(F)cc1)N1CCN(Cc2nccn2C)CC1` (configuration not stated), the INHIBITION turned out to be 5.09%.

On to `CC(C)N(CC(N)=O)CC(=O)NCCc1c(F)cccc1F`, for which the INHIBITION is 37.18%.

As to `Cn1ccc(C(=O)N2C[C@@H]3CN(CC4CC4)CCO[C@@H]3C2)n1`, the INHIBITION was 42.79%.

For `CCSC1(CNc2ncc(Br)cn2)CCOCC1`, the INHIBITION is given as 13.53%.

`CCc1csc(CCNC(=O)CC2CCN(C(C)C)CC2)n1`: the INHIBITION was -2.5%.

With `Cc1ocnc1C(=O)N(C)[C@@H]1CC[C@@H](n2ccnc2C)[C@@H]1O`, the INHIBITION is given as -12.75%.

Turning to `CN(C)c1ncncc1NC(=O)Cc1c[nH]c2ccc(F)cc12`, the INHIBITION is recorded as 10.04%.

As for `Fc1ccc(N2CCCN(c3ccc(Cn4ccnc4)cn3)CC2)cc1`, the INHIBITION was determined as 54.49%.

For the molecule `Cc1ccc(CN2CCC3(CC2)CCN(Cc2ccoc2)CC3)cc1`, the INHIBITION was determined as 14.93%.

Take `COc1ccc(C(=O)N2CC[C@@H]3[C@H](CC2)N(C)CCS3(=O)=O)cc1`: the INHIBITION is -17.39%.

As to `Fc1ccc2[nH]c(C3CCCN3Cc3c[nH]cn3)nc2c1` (configuration not stated), the INHIBITION is 19.59%.

Turning to `O=S(=O)(c1ccc(Cl)s1)N1CCCn2ncnc21`, the INHIBITION is -49.84%.

In the case of `CCc1nc(CN(C)C2CCN(CCc3ccncc3)C2)no1` (configuration not stated), the INHIBITION was -11.16%.

Take `O=c1[nH][nH]c2cn(-c3ccccc3)c(=O)n12`: the INHIBITION is given as -73.41%.

In the case of `O=C(NCc1ccncc1)C1CN(c2nc3ccccc3s2)CCN1` (configuration not stated), the INHIBITION is on record as 11.67%.

Turning to `Cc1ccc(S(=O)(=O)N2CC[C@@H]3C[C@H](NC(=O)c4ccncc4)[C@@H]32)cc1`, the INHIBITION was determined as 20.51%.

In the case of `CCCC(=O)N1CCC2(CC1)CC(NC(C)=O)c1ccccc1O2` (configuration not stated), the INHIBITION is -25.44%.

Take `CN(CC1Cc2ccccc2CN1C)C(=O)CSc1nccn1C` (configuration not stated): the INHIBITION was determined as 53.61%.

`CS(=O)(=O)N1CCO[C@@H]2CN(C(=O)COC3CCCC3)C[C@@H]2C1`: the INHIBITION amounted to 17.4%.

On to `CCn1nc(CC(C)C)cc1C(=O)NCc1c(C)cc(C)nc1OC`, for which the INHIBITION is given as 39.16%.

For `COc1ccc(CN2C[C@@H]3CN(Cc4cccnc4)CCO[C@@H]3C2)cc1`, the INHIBITION is 39.57%.

On to `Cc1cccc(NC(=O)CNC(=O)c2ccccc2F)c1`, for which the INHIBITION came to 53.99%.

Turning to `Cc1ccc(C(=O)NC2CCCCNC2=O)c(=O)[nH]1` (configuration not stated), the INHIBITION turned out to be -4.09%.

Consider `CCc1nc(CN2CCCN(Cc3noc(C4CC4)n3)CC2)cs1`, for which the INHIBITION is -17.17%.

`Cc1n[nH]c2ncc(CNC3CCCN(c4ncccn4)C3)cc12` (configuration not stated): the INHIBITION is on record as 42.17%.

As for `CN(Cc1ccco1)C[C@H]1OC[C@@H]2CN(c3ncc(F)cn3)CC[C@@H]21`, the INHIBITION is 17.89%.

`O=C(c1ccnn1COc1ccc(Cl)cc1)N1CCOCC1`: the INHIBITION was 8.56%.

For `Cc1noc(C)c1S(=O)(=O)NC(=O)COc1ccc2c(c1)CCC2`, the INHIBITION was found to be 56.78%.
